Sampled rows, rich in hits. Any-hit rate of the full collection: about 4.5%.
TIM10 inh = growth inhibitors of TIM10 yeast strain. S. cerevisiae TIM10 strain growth, BacTiter-Glo luminescence, 24 h. AID 463195. 330,000 tested, 1.4% active. inhibition, % at 10 µM;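 active = inhibition of 40% or more at the single tested concentration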;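 note: wild-type TIM10 isogenic control strain grown at permissive 25 °C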
tim23-1 inh = growth inhibitors of tim23-1 mutant yeast. inhibition, % at 20 µM. S. cerevisiae tim23-1 growth, BacTiter-Glo luminescence, 24 h. 330,000 tested, 1.3% active. AID 463212;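 active = growth inhibition of the mutant yeast at or above 50%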;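 note: temperature-sensitive mutant grown at 25 °C; plate controls were DMSO-treated mutant yeast for no effect and medium wells lacking yeast for full effect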
SKKanGAS inh = SKKanGAS growth inhibition; S. pyogenes SKKanGAS, kanamycin growth, BacTiter-Glo, 6 h; inhibition, % at 7.5 µM; 300,000 tested, 1.3% active;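 active = mean replicate score, as percent of positive control median, at least 50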;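 note: strain carries kanamycin resistance gene driven by streptokinase promoter and grows in 40 µg/ml kanamycin; loss of luminescence reflects streptokinase promoter inhibition or plain growth inhibition; 0% = median of DMSO wells and 100% = positive control at its reference dose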
NLRP3 yeast inh = inhibitors of NALP3 inflammasome in yeast; Yeast reconstituted NLRP3/ASC/caspase-1, beta-gal luminescence, 24 h; inhibition, % at 10 µM; 330,000 tested, 0.39% active; AID 2825;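 active = inhibition of 50% or more; inactive = inhibition below 50%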;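 note: plate controls were induced DMSO wells for no effect and uninduced yeast grown without galactose for full effect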
tim10-1 inh = tim10-1 yeast growth inhibition. S. cerevisiae tim10-1 ts strain growth, BacTiter-Glo, 24 h. inhibition, % at 20 µM. 330,000 tested, 2.2% active. AID 463190;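 active = inhibition of at least 40%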;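 note: mutant grown at 25 °C; 0% = DMSO wells with yeast and 100% = wells holding no yeast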
PfHsp90 yeast 2 = growth inhibition of yeast expressing Plasmodium Hsp90. S. cerevisiae expressing PfHsp90, BacTiter-Glo ATP, 48 h; yeast lacking PDR1 and PDR3 efflux regulators. inhibition, % at 9.4 µM. 310,000 tested, 0.32% active;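 active = every replicate shows inhibition above about 80%, whatever the replicate mean, limit read from the data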;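 note: 0% = DMSO neutral controls and 100% = 20 µM radicicol positive controls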
tim10-1 conf = confirmation of tim10-1 mutant yeast growth inhibitors. shares compounds with tim10-1 inh. inhibition, % at 20 µM. S. cerevisiae tim10-1 ts strain growth, BacTiter-Glo, 24 h. 7,400 tested, 56% active;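 active = inhibition of yeast growth at or above a set limit in either of two repeat tests at 20 µM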;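 note: tim10-1 mutant grown at permissive 25 °C to find synthetic lethal compounds; 0% = DMSO yeast wells and 100% = medium wells without yeast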
Active calls of the source: *; / = not tested or not shown.

SMILES	TIM10 inh	tim23-1 inh	SKKanGAS inh	NLRP3 yeast inh	tim10-1 inh	PfHsp90 yeast 2	tim10-1 conf
CC[C@]12c3[nH]c4cc(-c5ccco5)ccc4c3CCN1C(=O)[C@@H](CC(=O)NCCCn1ccnc1)C[C@@H]2C(=O)N1CCN(C(=O)c2ccco2)CC1	-9	23	/	/	-2	23	/
Cc1onc(-c2ccccc2)c1C(=O)NC(=S)NNC(=O)c1ccncc1	12	-7	35	19	7	10	/
COc1ccc2c(CC(=O)NCCN3C(=O)S/C(=C\c4cccnc4)C3=O)coc2c1	7	30	-1	6	50*	-4	16
CCCC/C(O)=C1\C(=O)CC(C)(C)CC1=Nc1ccccc1OC	26	31	-4	-36	41*	23	26
CCN1CCN(c2oc(-c3ccccc3)nc2S(=O)(=O)c2ccc(C)cc2)CC1	18	12	/	19	17	9	/
O=C(COC(=O)CNC(=O)c1ccccc1Cl)Nc1ccccc1Cl	-2	10	/	11	10	-10	/
O=C(O)CSc1nnc(Cc2cccc3ccccc23)n1-c1cc(C(F)(F)F)cc(C(F)(F)F)c1	4	14	4	-7	-4	-3	/
CC12CCC(C3NC(=S)NN=C31)C2(C)C (centres undefined)	/	/	/	/	/	-5	/
CCOc1ccc(-c2nc(CSCC(=O)NC3CCCc4ccccc43)c(C)o2)cc1 (centres undefined)	35	36	28	8	40*	/	25
CN(C(=O)c1cccc(NC(=O)Cc2ccc(NC(=O)C3CCN(C(=O)C4CCCC4)CC3)cc2)c1)C1CC1	/	/	/	/	/	1	/
COCCN1CN(S(=O)(=O)c2cccc(Cl)c2)c2nc3ccccc3nc21	19	39	10	9	45*	-36	10
Brc1ccc(CSc2nnc(-c3ccccn3)n2Cc2ccco2)cc1	28	37	5	7	40*	/	33*
CCC(C)c1ccc(C(C)NC(=S)NCc2ccc(F)cc2)cc1 (centres undefined)	38	49	38	7	44*	14	-11
O=C1[C@@H]2[C@@H]3C[C@@H]([C@H]4ON=C(c5ccc(Cl)cc5Cl)[C@@H]34)[C@@H]2C(=O)N1C1CCCCC1	13	41	1	1	52*	-1	34*
COC(=O)CCC(=O)N1CCCC(N2CCN(c3ccc(OC)cc3)CC2)C1 (centres undefined)	-4	-2	0	10	1	22	/
CC1CCc2c(sc(N)c2C(N)=O)C1 (centres undefined)	1	17	0	5	41*	/	25
CC(C)OC(=O)CSc1nnc(-c2cnccn2)n1-c1ccc(Cl)cc1	11	25	-4	-3	41*	/	21
C/C(=N\NC(=O)CCC(=O)Nc1ccc(C)c(C)c1)C1CC1	0	1	/	16	-27	9	/
COc1cccc(-c2nc3ccccc3c(=O)o2)c1	29	36	10	2	48*	-2	42*
COc1ccc(C(=O)NN2C(=O)C3CCC(C)(C2=O)C3(C)C)cc1 (centres undefined)	-1	29	-3	-2	12	0	/
C=CC(=O)Oc1ccc(N2Cc3ccccc3C2=O)cc1	4	21	5	-30	60*	/	68*
Cc1onc(-c2ccccc2Cl)c1C(=O)N1C=CC(C(F)(F)Cl)=NCC1	3	22	-6	33	14	-13	/
COc1ccc(C(=O)OC(C)C(=O)NC(C)CCc2ccccc2)c(OC)c1 (centres undefined)	-19	22	3	28	-4	4	/
Cc1cccc(C(=O)NC2=NCCS2)c1	8	21	3	16	33	7	/
COc1cccc2sc(N3CCN(C(=O)c4ccc([N+](=O)[O-])o4)CC3)nc12	25	-37	12	35	51*	-4	28
SMILES	TIM10 inh	tim23-1 inh	SKKanGAS inh	NLRP3 yeast inh	tim10-1 inh	PfHsp90 yeast 2	tim10-1 conf
Cc1ccc2nc(C)c(C(=O)N/N=C/c3cccc([N+](=O)[O-])c3)cc2c1	40	30	0	1	47*	0	45*
Cc1c(C=O)c(C=O)c(C)n1Cc1ccccc1	17	39	-4	11	42*	-9	21
O=C1/C(=C/c2ccccc2Cl)SC(=S)N1CCC(=O)N1CCCCC1CCO (centres undefined)	29	49	11	11	46*	-3	28
C=C(C)CSc1nncn1/N=C/c1ccc(OC)cc1	19	28	-13	-1	43*	14	32*
COc1cc(C(C[N+](=O)[O-])c2c(C)cc3ccccn23)ccc1O (centres undefined)	26	32	5	19	27	17	/
CCOC(=O)c1sc(-c2ccc(Br)cc2)cc1N	38	30	0	-63	67*	-4	58*

Compound activity (PubChem BioAssay)
